# Data reported in the supplement of paper PMC8728848.
# The sample as a whole holds a higher share of the strongest signals than the screen did.
# B1: Calsepa (Calystegia sepium), P93114 (protein)
# chain: MAVPMDTISGPWGNNGGNFWSFRPVNKINQIVISYGGGGNNPIALTFSSTKADGSKDTITVGGGGPDSITGTEMVNIGTDEYLTGISGTFGIYLDNNVLRSITFTTNLKAHGPYGQKVGTPFSSANVVGNEIVGFLGRSGYYVDAIGTYNRHK
# What was measured:
# Experiment in all cases: glycan array binding signal (z-score within array); higher = stronger binding
# Settings in all cases: glycan notation: IUPAC condensed, linker removed
# [1] = biological target: Fuc(a1-2)Gal(b1-3)GlcNAc(b1-3)GalNAc
# Method in brief: (§1)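 From the Consortium for Functional Glycomics database, 3228 arrays were curated, keeping only those whose protein sequence was available. Binding is given as a within-array Z-score averaged across arrays sharing a protein sequence and across linkers. Negative Z-scores can be read as non-binding.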
# [2] = biological target: Fuc(a1-2)Gal(b1-4)[Fuc(a1-3)]GlcNAc(b1-2)[Fuc(a1-2)Gal(b1-4)[Fuc(a1-3)]GlcNAc(b1-4)]Man(a1-3)[Fuc(a1-2)Gal(b1-4)[Fuc(a1-3)]GlcNAc(b1-2)Man(a1-6)]Man(b1-4)GlcNAc(b1-4)GlcNAc
# Method in brief: as §1
# [3] = biological target: Fuc(a1-2)Gal6S(b1-3)GlcNAc6S
# Method in brief: as §1
# [4] = biological target: Fuc(a1-2)[Gal(a1-3)]Gal(b1-4)GlcNAc
# Method in brief: as §1
# [5] = biological target: Fuc(a1-3)[Gal(b1-4)]GlcNAc(b1-2)Man(a1-3)[Fuc(a1-3)[Gal(b1-4)]GlcNAc(b1-2)Man(a1-6)]Man(b1-4)GlcNAc(b1-4)GlcNAc
# Method in brief: as §1
# [6] = biological target: Fuc(a1-3)[Gal(b1-4)]GlcNAc(b1-4)Gal(b1-4)[Fuc(a1-3)]GlcNAc
# Method in brief: as §1
# [7] = biological target: Fuc(a1-3)[GalNAc3S(b1-4)]GlcNAc
# Method in brief: as §1
# Fuc(a1-4)GlcNAc = biological target: Fuc(a1-4)GlcNAc
# Method in brief: as §1
# [8] = biological target: Gal(a1-3)Gal(b1-3)GlcNAc(b1-6)GalNAc
# Method in brief: as §1
# [9] = biological target: Gal(a1-4)Gal(b1-4)GlcNAc(b1-2)Man(a1-3)[Gal(a1-4)Gal(b1-4)GlcNAc(b1-2)Man(a1-6)]Man(b1-4)GlcNAc(b1-4)GlcNAc
# Method in brief: as §1
# [10] = biological target: Gal(b1-3)Gal(b1-4)GlcNAc(b1-2)Man(a1-3)[Gal(b1-3)Gal(b1-4)GlcNAc(b1-2)Man(a1-6)]Man(b1-4)GlcNAc(b1-4)GlcNAc
# Method in brief: as §1
# [11] = biological target: Gal(b1-3)GalNAc(b1-4)[Neu5Ac(a2-3)]Gal(b1-4)Glc
# Method in brief: as §1
# [12] = biological target: Gal(b1-3)GlcNAc(b1-2)Man(a1-3)[GlcNAc(b1-4)][Gal(b1-3)GlcNAc(b1-2)Man(a1-6)]Man(b1-4)GlcNAc(b1-4)GlcNAc
# Method in brief: as §1
# [13] = biological target: Gal(b1-3)[Fuc(a1-4)]GlcNAc
# Method in brief: as §1
# [14] = biological target: Gal(b1-3)[Fuc(a1-4)]GlcNAc(b1-3)Gal(b1-4)GlcNAc
# Method in brief: as §1
# [15] = biological target: Gal(b1-3)[Fuc(a1-4)]GlcNAc(b1-3)Gal(b1-4)[Fuc(a1-3)]GlcNAc
# Method in brief: as §1
# [16] = biological target: Gal(b1-3)[Neu5Ac(a2-6)]GlcNAc(b1-6)Gal(b1-4)Glc
# Method in brief: as §1
# [17] = biological target: Gal(b1-4)GlcNAc(b1-2)Man(a1-3)[Gal(b1-4)GlcNAc(b1-2)][GlcNAc(b1-4)]Man(b1-4)GlcNAc(b1-4)GlcNAc
# Method in brief: as §1
# [18] = biological target: Gal(b1-4)GlcNAc(b1-2)[Gal(b1-4)GlcNAc(b1-4)]Man(a1-3)[Gal(b1-4)GlcNAc(b1-2)Man(a1-6)]Man(b1-4)GlcNAc(b1-4)GlcNAc
# Method in brief: as §1
# [19] = biological target: Gal(b1-4)GlcNAc(b1-2)[Gal(b1-4)GlcNAc(b1-6)]Man(a1-6)[GlcNAc(b1-4)][Gal(b1-4)GlcNAc(b1-2)Man(a1-3)]Man(b1-4)GlcNAc(b1-4)GlcNAc
# Method in brief: as §1
# [20] = biological target: Gal(b1-4)GlcNAc(b1-6)Gal(b1-4)GlcNAc
# Method in brief: as §1
# [21] = biological target: Gal(b1-4)GlcNAc(b1-6)[Gal(b1-3)]GalNAc
# Method in brief: as §1
# Gal(b1-4)GlcNAc6P = biological target: Gal(b1-4)GlcNAc6P
# Method in brief: as §1
# Gal6S(b1-4)Glc6S = biological target: Gal6S(b1-4)Glc6S
# Method in brief: as §1
# GlcA(b1-3)Gal = biological target: GlcA(b1-3)Gal
# Method in brief: as §1
# [22] = biological target: GlcNAc(b1-2)Man(a1-3)[GlcNAc(b1-4)][GlcNAc(b1-2)Man(a1-6)]Man(b1-4)GlcNAc(b1-4)GlcNAc
# Method in brief: as §1
# [23] = biological target: GlcNAc(b1-2)[GlcNAc(b1-6)]Man(a1-6)[GlcNAc(b1-2)Man(a1-3)][GlcNAc(b1-4)]Man(b1-4)GlcNAc(b1-4)GlcNAc
# Method in brief: as §1
# [24] = biological target: GlcNAc(b1-3)[GlcNAc(b1-4)][GlcNAc(b1-6)]GlcNAc
# Method in brief: as §1
# GlcNAc3Prop(b1-4)GlcNAc = biological target: GlcNAc3Prop(b1-4)GlcNAc
# Method in brief: as §1
# Man(a1-2)Man(a1-3)Man = biological target: Man(a1-2)Man(a1-3)Man
# Method in brief: as §1
# [25] = biological target: Man(a1-2)Man(a1-3)[Man(a1-2)Man(a1-6)]Man
# Method in brief: as §1
# [26] = biological target: Man(a1-2)Man(a1-3)[Man(a1-6)]Man(a1-6)[Man(a1-2)Man(a1-3)]Man(b1-4)GlcNAc(b1-4)GlcNAc
# Method in brief: as §1
# [27] = biological target: Neu5Ac(a2-3)Gal(b1-4)GlcNAc(b1-2)Man
# Method in brief: as §1
# [28] = biological target: Neu5Ac(a2-3)Gal(b1-4)GlcNAc(b1-3)[Neu5Ac(a2-3)Gal(b1-4)GlcNAc(b1-6)]GalNAc
# Method in brief: as §1
# [29] = biological target: Neu5Ac(a2-6)Gal(b1-4)GlcNAc(b1-2)Man(a1-3)Man(b1-4)GlcNAc(b1-4)GlcNAc
# Method in brief: as §1
# [30] = biological target: Neu5Ac(a2-6)Gal(b1-4)GlcNAc(b1-2)Man(a1-3)[GlcNAc(b1-2)Man(a1-6)]Man(b1-4)GlcNAc(b1-4)GlcNAc
# Method in brief: as §1
# [31] = biological target: Neu5Ac(a2-6)Gal(b1-4)GlcNAc(b1-2)Man(a1-3)[Man(a1-6)]Man(b1-4)GlcNAc(b1-4)GlcNAc
# Method in brief: as §1
# [32] = biological target: Neu5Ac(a2-6)Gal(b1-4)GlcNAc(b1-2)Man(a1-3)[Neu5Ac(a2-6)Gal(b1-4)GlcNAc(b1-2)Man(a1-6)]Man(b1-4)GlcNAc(b1-4)GlcNAc
# Method in brief: as §1
# [33] = biological target: Neu5Ac(a2-6)Gal(b1-4)GlcNAc(b1-2)Man(a1-3)[Neu5Ac(a2-6)Gal(b1-4)GlcNAc(b1-2)Man(a1-6)]Man(b1-4)GlcNAc(b1-4)[Fuc(a1-6)]GlcNAc
# Method in brief: as §1
# [34] = biological target: Neu5Ac(a2-6)Gal(b1-4)GlcNAc(b1-2)Man(a1-6)[Gal(b1-4)GlcNAc(b1-2)Man(a1-3)]Man(b1-4)GlcNAc(b1-4)GlcNAc
# Method in brief: as §1
# [35] = biological target: Neu5Ac(a2-6)Gal(b1-4)GlcNAc(b1-3)[Neu5Ac(a2-6)Gal(b1-4)GlcNAc(b1-6)]GalNAc
# Method in brief: as §1
# [36] = biological target: Neu5Gc(a2-6)Gal(b1-4)GlcNAc
# Method in brief: as §1
binder,measurement,setting,value
B1,glycan array binding signal (z-score),[1],-0.268
same,glycan array binding signal (z-score),[2],-0.257
same,glycan array binding signal (z-score),[3],-0.26
same,glycan array binding signal (z-score),[4],-0.249
same,glycan array binding signal (z-score),[5],-0.082
same,glycan array binding signal (z-score),[6],-0.253
same,glycan array binding signal (z-score),[7],-0.265
same,glycan array binding signal (z-score),Fuc(a1-4)GlcNAc,-0.244
same,glycan array binding signal (z-score),[8],-0.269
same,glycan array binding signal (z-score),[9],3.47
same,glycan array binding signal (z-score),[10],3.79
same,glycan array binding signal (z-score),[11],-0.253
same,glycan array binding signal (z-score),[12],4.21
same,glycan array binding signal (z-score),[13],-0.25
same,glycan array binding signal (z-score),[14],-0.252
same,glycan array binding signal (z-score),[15],-0.253
same,glycan array binding signal (z-score),[16],-0.248
same,glycan array binding signal (z-score),[17],5.25
same,glycan array binding signal (z-score),[18],-0.045
same,glycan array binding signal (z-score),[19],3.71
same,glycan array binding signal (z-score),[20],-0.251
same,glycan array binding signal (z-score),[21],-0.249
same,glycan array binding signal (z-score),Gal(b1-4)GlcNAc6P,-0.27
same,glycan array binding signal (z-score),Gal6S(b1-4)Glc6S,-0.237
same,glycan array binding signal (z-score),GlcA(b1-3)Gal,-0.244
same,glycan array binding signal (z-score),[22],5
same,glycan array binding signal (z-score),[23],5.82
same,glycan array binding signal (z-score),[24],-0.241
same,glycan array binding signal (z-score),GlcNAc3Prop(b1-4)GlcNAc,-0.246
same,glycan array binding signal (z-score),Man(a1-2)Man(a1-3)Man,-0.248
same,glycan array binding signal (z-score),[25],-0.251
same,glycan array binding signal (z-score),[26],-0.239
same,glycan array binding signal (z-score),[27],-0.255
same,glycan array binding signal (z-score),[28],-0.273
same,glycan array binding signal (z-score),[29],6.79
same,glycan array binding signal (z-score),[30],3.81
same,glycan array binding signal (z-score),[31],3.86
same,glycan array binding signal (z-score),[32],4.29
same,glycan array binding signal (z-score),[33],0.514
same,glycan array binding signal (z-score),[34],4.01
same,glycan array binding signal (z-score),[35],-0.274
same,glycan array binding signal (z-score),[36],-0.247
